# From PubChem BioAssay (Tox21)
# Results filed as inconclusive are left out. Entries that show only a call come without a potency. Calls of active or inactive are those of the source. The call rests on the fitted dose curve; in most records, active means well fitted cell-killing curve with a large enough effect in the repeat runs; inconclusive means weak or mixed curves, or effect the other way; inactive means flat fitted curve, though single readings scatter.
# Assay: qHTS assay to identify small molecule agonists of the androgen receptor (AR) signaling pathway in the presence of an antagonist - cell viability counter screen (AID 1259379); further: nearly all actives have a fitted effect of over 25% in size
# Conditions: MDA-kb2 viability, CellTiter-Fluor, 16 h; series mostly up to 92.4 µM
# Description: National Center for Advancing Translational Sciences [NCATS]
# NIH Chemical Genomics Center [NCGC]
# U.S. Environmental Protection Agency [EPA]
# National Institutes of Environmental Health Sciences [NIEHS]
# National Toxicology Program [NTP]
# U.S. Food and Drug Administration [FDA]
# Androgen receptor (AR) is an important member of nuclear receptor family. Its signaling plays a critical role in AR-dependent prostate cancer and other androgen related diseases. Considerable attention has been given in the past decades to develop methods to study and screen for the environmental chemicals that have the potential to interfere with metabolic homeostasis, reproduction, developmental and behavioral functions. Therefore AR binding assay for screening against androgen agonists and antagonists can be used to identify potential endocrine disruptors.
# MDA-kb2 cells (from ATCC, deposited by Wilson et al.) are human breast carcinoma cells that were stably transfected with a luciferase reporter gene under control of the MMTV promoter that contains response elements for both androgen receptor (AR) and glucocorticoid receptor (GR). This particular screening for measuring luciferase reporter gene activity using MDA-kb2 cells against Tox21 10K library compounds is a confirmation study on agonist mode screening in the presence of AR-antagonist compound (Nilutamide) at 3.0uM final concentration. The cytotoxicity of the compounds was tested in parallel by measuring the cell viability using CellTiter-Fluor assay system (Promega, Madison, WI) in the same wells.
# Tox21 Assay Protocol Summary:
# MDA-kb2 cells (cells cultured without CO2) were dispensed at 3,000 cells/well in 4uL of culture medium into white wall/solid-bottom 1536-well plates (Corning Life Sciences, Corning, NY) using a Multidrop Combi (Thermo Fisher Scientific Inc., Waltham, MA) dispenser. The assay plates were incubated at 37C and 0% CO2 for 5hr. One uL of 3.0uM (final concentration) Nilutamide or assay buffer was added using two separate tips of Flying Reagent Dispenser (FRD, Aurora Discovery, San Diego, CA). Then 23nL of compounds dissolved in DMSO at 15 concentrations and positive controls were transferred to the assay plates using a Pintool station (Wako, San Diego, CA). The assay plates were incubated at 37C and 0% CO2 for 16 hr. After 15hr incubation at 37C, 1uL/well CellTiter-Fluor reagent (Promega Corporation) was added to each well of the assay plates using FRD. After 1hr incubation at 37C and 0% CO2, the fluorescence signal was measured using a ViewLux plate reader (PerkinElmer, Shelton, CT).
SMILES,Potency,"activity change, negative = cytotoxicity"
Nc1ccc(F)cc1,inactive,–
CC(C)(C)S,inactive,–
CSSc1ccoc1C,inactive,–
CC(C)C1CCC(C(=O)N[C@H](Cc2ccccc2)C(=O)O)CC1 (stereo not given in full),inactive,–
CC12CC3CC(C)(C1)CC(N)(C3)C2,inactive,–
c1ccc2sc(SSc3nc4ccccc4s3)nc2c1,–,5.77% [at 19 µM] (inactive)
CCCCCCC(O)CCCCCCCCCCC(=O)OC (stereo not given),inactive,–
CCCCCCC(CO)CCCC (stereo not given),inactive,–
COc1ccc(CCN(C)CCCN2CCc3cc(OC)c(OC)cc3CC2=O)cc1OC,inactive,–
O=C1[C@@H]2[C@H]3CC[C@H](C3)[C@@H]2C(=O)N1CCCCN1CCN(c2ncccn2)CC1,inactive,–
CC[C@H]1OC(=O)[C@H](C)[C@@H](O[C@H]2C[C@@](C)(OC)[C@@H](O)[C@H](C)O2)[C@H](C)[C@@H](O[C@@H]2O[C@H](C)C[C@H](N(C)C)[C@H]2O)[C@](C)(O)C[C@@H](C)C(=O)[C@H](C)[C@@H](O)[C@]1(C)O,inactive,–
Nc1ccc(NC(=O)c2ccc(N)cc2)cc1,inactive,–
COc1ccc(C(=O)NCc2ccc(OCCN(C)C)cc2)cc1OC,inactive,–
CC(=O)OC(C)C[N+](C)(C)C (stereo not given),inactive,–
CC1=C2[C@@H]([C@H](C)CC[C@H]2/C=C(\C)C(=O)O)[C@H](O)C1,inactive,–
CCCCCCCCCCCCCC(=O)OCC(O)CO (stereo not given),inactive,–
COc1ccc(/C=C/C(=O)c2ccc(OC)cc2OC)cc1,inactive,–
O=C(O)CN1C(=O)c2cccc3cccc(c23)C1=O,inactive,–
O=C(O)c1cccc(C[C@@H]2COc3ccc(OCc4nc5cc(F)ccc5s4)cc3[C@@H]2O)c1,inactive,–
CCOC(=O)c1c(N)sc2c1CCN(Cc1ccccc1)C2,inactive,–

SMILES,Potency,"activity change, negative = cytotoxicity"
CC(C)CC(O)CC(C)C,inactive,–
CCOC(=O)c1ccc(NC(=O)CN2CCCCC2)cc1,inactive,–
Cc1cc(CCC(=O)OCCOCCOCCOC(=O)CCc2cc(C)c(O)c(C(C)(C)C)c2)cc(C(C)(C)C)c1O,inactive,–
CC(=O)N[C@@H](Cc1ccc(O)cc1)C(=O)O,inactive,–
O=[N+]([O-])C1(Br)COCOC1,inactive,–
CCSC(=O)N(CC)CC,inactive,–
Nc1nc(-c2ccc([N+](=O)[O-])cc2)cs1,inactive,–
O=C(O)CCCc1c[nH]c2ccccc12,inactive,–
O=C(c1ccccc1)c1ccc(O)cc1,inactive,–
SCCc1cnccn1,inactive,–
CC(C(=O)O)c1ccc(C(=O)c2cccs2)cc1 (stereo not given),inactive,–
CC(=O)OCCC(C)CC(C)(C)C (stereo not given),inactive,–
CC(C)(C(=O)c1cccnc1)c1cccnc1,inactive,–
O=NN(CCCl)C(=O)NCCCl,inactive,–
CN=C(N)NC(=O)Nc1c(C)cccc1C,inactive,–
CCCCCCCC/C=C/C(=O)O,inactive,–
CC(=O)NCCO,inactive,–
CCCCCCCCCCCCCCCCCC(=O)OCC(CC)CCCC (stereo not given),inactive,–
CC(C)COC(=O)COc1cc(Cl)c(Cl)cc1Cl,inactive,–
Nc1ccn([C@H]2CS[C@@H](CO)O2)c(=O)n1,inactive,–
